UHRF1 binding = UHRF1 methyl-DNA binding inhibition | inhibition, % at 4.4 µM | UHRF1 binding to methylated oligo, TR-FRET | Q96T88 | hit rate 0.75% among 370,000; in the data active = inhibition above about 21%;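 also: UHRF1 SRA domain binding a hemimethylated CpG hairpin DNA probe; 0% = median of test compound wells and 100% = reference inhibitor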
LEDGF integ inh = blocks HIV-1 LEDGF/p75-dependent DNA integration; AID 743269; inhibition, % at 3.7 µM; hit rate 0.64% among 370,000; TR-FRET IN-LEDGF/p75 DNA integration, Eu/Cy5;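 active = inhibition above the screen-wide mean plus 3 SD, cut at about 13% in these data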;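 also: signal is the Cy5 over europium emission ratio at 671 and 618 nm; 0% = plate median of compound wells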
Neddyl block = inhibitors of human cullin neddylation; hit rate 0.58% among 360,000; P61081+Q13564; TR-FRET cullin neddylation, biochemical; AID 651699; calls only at 25 µM; in the data active = inhibition above about 36%
proKLK7 act = activates the human kallikrein-7 zymogen; P49862; purified proKLK7, EDANS-DABCYL substrate fluorescence; 100% is mature enzyme control, 0% vehicle; activation, % at 7 µM; hit rate 0.9% among 370,000;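 active = activation above the mean of all tested compounds plus 3 SD, computed per campaign excluding outliers beyond control limits, cut at about 13% in these data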
Target sequence (P49862 whole entry, looked up): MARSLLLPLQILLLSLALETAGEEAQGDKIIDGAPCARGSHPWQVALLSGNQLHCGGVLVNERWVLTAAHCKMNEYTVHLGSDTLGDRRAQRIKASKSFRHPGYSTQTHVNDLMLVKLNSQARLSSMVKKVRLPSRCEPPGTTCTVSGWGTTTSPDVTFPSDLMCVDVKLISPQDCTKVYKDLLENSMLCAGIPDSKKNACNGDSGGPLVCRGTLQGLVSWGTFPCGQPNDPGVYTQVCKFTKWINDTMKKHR
Rin1 Abl inh = inhibitors of human Rin1-Abl protein interaction; TR-FRET Rin1/Abl binding, biochemical; inhibition, % at 7.35 µM; hit rate 0.4% among 360,000; in the data active = inhibition above about 5%, passing the limit was not always enough
MBD2 inh = inhibitors of human MBD2 binding to methylated oligonucleotide. Q9UBB5. TR-FRET. inhibition, % at 4.4 µM. hit rate 0.31% among 370,000; in the data active = inhibition above about 13%
KLK7 act conf = confirmation of human kallikrein-7 zymogen activators. hit rate 68% among 3,200. shares compounds with proKLK7 act. AID 686949. activation, % at 7 µM. purified proKLK7, EDANS-DABCYL substrate fluorescence; scaled: vehicle 0, mature enzyme 100;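 active = activation, as change over the incubation, above the mean of all tested compounds plus 3 SD, cut at about 13% in these data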
EDANS interfere = counter-screen for kallikrein-7 activators: EDANS-DABCYL optical interference | shares compounds with proKLK7 act | EDANS-DABCYL substrate fluorescence interference, no enzyme, 4 h; solvent 0%, active enzyme control 100% | activation, % at 7 µM | hit rate 80% among 3,200;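 active = activation above the all-compound mean plus 3 SD, ignoring values outside control-based bounds, cut at about 4.8% in these data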;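 also: value is the 4 h activation minus the activation read at time zero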
Active calls of the source: *. A selection: hits, their analogues and other compounds. The true share with any hit is near 3.1%.

`Cc1nc(Sc2nnnn2C)c2c3c(sc2n1)CCC3` gave UHRF1 binding -0.5, LEDGF integ inh 0.9, Neddyl block inactive, proKLK7 act 1.8, Rin1 Abl inh 1.4 and MBD2 inh -2.9.
CCN(c1cccc(C)c1)S(=O)(=O)c1ccc2c3c(cccc13)C(=O)N2 was read as UHRF1 binding -4.1, LEDGF integ inh -0.2, Neddyl block inactive, proKLK7 act -1.4, Rin1 Abl inh -2.7 and MBD2 inh -2.6.
For COC(=O)C1CN(Cc2ccccc2)CCS(=O)(=O)N1Cc1ccc(OC)cc1 (configuration not stated) the results were UHRF1 binding 3.4, LEDGF integ inh 4.3, proKLK7 act 0.6 and MBD2 inh -0.3.
`CC(C)(C)c1ccc(S(=O)(=O)N2CCCC(C(=O)NCCN3CCC(Cc4ccccc4)CC3)C2)cc1` (configuration not stated) gave UHRF1 binding 0.4, LEDGF integ inh -5.4, proKLK7 act 0.5 and MBD2 inh 0.7.
Screening COc1cccc(N2CCN(C(=O)c3cc4c(s3)-c3ccccc3OC4)CC2)c1 returned UHRF1 binding -2.9, LEDGF integ inh -0.3, Neddyl block inactive, proKLK7 act 24.3*, Rin1 Abl inh -2.7, MBD2 inh -4.5, KLK7 act conf 3.5 and EDANS interfere 21.2*.
`COc1ccc(C2=NS(=O)(=O)N(C)C(C(=O)NC3CCCCC3)=C2)cc1OC` gave UHRF1 binding -1.4, LEDGF integ inh -4.2, Neddyl block inactive, proKLK7 act 12.6*, Rin1 Abl inh 1.5, MBD2 inh 1.6, KLK7 act conf 0.8 and EDANS interfere 1.4.
Screening CS(=O)(=O)NN1C(=O)c2ccccc2NC1c1ccccc1O (configuration not stated) returned UHRF1 binding 0.3, LEDGF integ inh 0.4, proKLK7 act 35.8*, Rin1 Abl inh -1.0, MBD2 inh 5.4, KLK7 act conf 5.7 and EDANS interfere 6.4*.
`CCOC(=O)N1CCC(N2C(=O)c3ccccc3C2Nc2ccc3c(C)cc(=O)oc3c2)CC1` (configuration not stated) gave UHRF1 binding 33.3*, LEDGF integ inh -0.7, proKLK7 act 36.0*, Rin1 Abl inh 0.6, MBD2 inh 0.9, KLK7 act conf -142.5 and EDANS interfere -142.2.
Screening CCOc1ccc(/C(O)=C2/C(=O)C(=O)N(c3ccccn3)C2c2ccc(C)cc2)c(C)c1 (configuration not stated) returned UHRF1 binding -2.1, LEDGF integ inh -2.5, Neddyl block inactive, proKLK7 act 17.0*, Rin1 Abl inh -14.0, MBD2 inh -0.5, KLK7 act conf 32.3* and EDANS interfere 32.1*.
Screening COc1cc(NC(=NS(=O)(=O)c2ccccc2)c2ccccc2)ncn1 returned UHRF1 binding -0.7, LEDGF integ inh 7.9, Neddyl block inactive, proKLK7 act -0.1, Rin1 Abl inh 4.1 and MBD2 inh 0.0.
`COc1cc(NC(=O)c2ccc3c(c2)S(=O)(=O)N=C2CCCCCN23)cc(OC)c1` gave UHRF1 binding -0.7, LEDGF integ inh -2.9, Neddyl block inactive, proKLK7 act 15.2*, Rin1 Abl inh 1.1, MBD2 inh -2.2, KLK7 act conf 6.5 and EDANS interfere 1.0.
COc1ccc(C2=NN(C(=O)c3ccccc3)C(c3ccc(OC)c(OC)c3)C2)c(OC(C)=O)c1 (configuration not stated) was read as UHRF1 binding -3.1, LEDGF integ inh 2.2, Neddyl block inactive, proKLK7 act 0.1, Rin1 Abl inh -2.1 and MBD2 inh 2.2.
Screening O=C(COc1ccc2ccc(=O)oc2c1)NC(Cc1ccc(Cl)cc1)C(=O)O (configuration not stated) returned UHRF1 binding -0.5, LEDGF integ inh -4.4, Neddyl block inactive, proKLK7 act 0.9, Rin1 Abl inh -3.2 and MBD2 inh 1.1.
